PME-1 Maybr inh = Maybridge compound blocking human PME-1. Q9Y570. recombinant PME-1, FP-Rh probe fluorescence polarization. inhibition, % at 9 µM. hit rate 0.5% among 16,000; in the data active means inhibition above about 30%
Target sequence (Q9Y570 whole entry, looked up): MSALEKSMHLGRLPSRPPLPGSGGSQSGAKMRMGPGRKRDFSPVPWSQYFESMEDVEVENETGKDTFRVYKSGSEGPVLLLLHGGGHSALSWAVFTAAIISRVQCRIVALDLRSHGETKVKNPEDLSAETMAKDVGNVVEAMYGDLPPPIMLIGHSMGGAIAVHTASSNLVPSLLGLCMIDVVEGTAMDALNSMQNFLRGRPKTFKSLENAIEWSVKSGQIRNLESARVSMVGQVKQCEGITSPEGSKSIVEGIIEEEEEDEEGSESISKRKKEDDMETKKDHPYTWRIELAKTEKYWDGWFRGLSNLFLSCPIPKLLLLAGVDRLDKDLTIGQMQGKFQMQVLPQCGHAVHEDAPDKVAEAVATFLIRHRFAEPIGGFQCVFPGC
Nox1 inh = human Nox1 inhibition | Q9Y5S8 | HT29 cells, luminol chemiluminescence ROS | inhibition, % at 6.7 µM | hit rate 0.81% among 16,000 | AID 1792
NOTCH ag = agonists of NOTCH signaling; NOTCH signaling luciferase reporter cells, luminescence; activation, % at 2.5 µM; hit rate 0.4% among 15,000; in the data active means activation above about 2.2%
luminol inh ctr = quenches luminol chemiluminescence in Nox1 counter-screen. HRP/luminol/H2O2 chemiluminescence counterscreen. inhibition, % at 6.7 µM. hit rate 0.4% among 16,000. AID 1823; further: reference of the scale not given here
The depositor's hits bear a star; . = no result shown. Most compounds without a hit are left out; they make up all but 2.2% or so of the library. Unless noted, no stated cut-off is given here; in the data, active means inhibition above about 75%; inactive means the rest.

SMILES	PME-1 Maybr inh	Nox1 inh	NOTCH ag	luminol inh ctr
CCOC(=O)c1csc(N/N=C2\CCc3ccccc32)n1	61.5*	41.8	0.0	3.8
Cc1cc(Sc2nnc(C(F)(F)F)n2C)c([N+](=O)[O-])cc1[N+](=O)[O-]	5.6	18.6	-0.4	-3.4
COc1cccc(-c2nnc(-c3ccccc3NC(=O)c3ccc(Cl)cc3)o2)c1	-2.1	-46.4	-0.6	2.0
Cc1ncc(CSc2nc3ccc(C(F)(F)F)cc3[nH]2)c(CO)c1O	6.3	4.2	-0.1	87.7*
O=C(Nc1cc(C(F)(F)F)ccc1N1CCC(C(F)(F)F)CC1)c1cccs1	-6.6	-104.3	-0.9	3.5
Cc1cc(C(=O)NNS(=O)(=O)c2cccc3cccnc23)nn1C(C)(C)C	4.4	-7.9	3.2*	11.6
Nc1ccccc1Sc1ccc(-c2cnc3ccccc3n2)cc1[N+](=O)[O-]	3.7	9.3	0.0	97.6*
Cc1ccc(Sc2ccc([N+](=O)[O-])cc2)cc1	3.4	8.7	-0.5	-5.1
O=C(Oc1ccc(-c2csnn2)cc1)c1ccc([N+](=O)[O-])o1	-0.1	-40.0	-0.6	101.4*
CNC(=O)Cc1csc2ccc(Cl)cc12	7.1	-8.7	-0.3	-8.5
CN(C)c1ccc(NC(=O)Nc2ccc(OCc3ccccc3)cc2)cc1	2.0	107.5*	-0.2	-3.7
Cc1nn(C)c(C)c1NC(=O)/C(C#N)=C\N(C)C	1.9	-25.5	-0.4	1.1
O=C(Nc1ccccc1C(=O)O)c1cccs1	-0.2	-47.1	-0.4	2.0
CNC(=S)N(C)NC(=S)Nc1ccc(OC)c(OC)c1	-0.1	83.9*	-0.1	30.9
COCCCNC(=S)Nc1ccc(C)cc1	0.4	10.1	0.3	-5.0
Cc1cc(=O)oc2c(-c3ccccc3)n[nH]c(=O)c12	-1.2	-58.4	-0.8	2.3
CC(C)c1ccc(N2C=[N+](C)c3ccc(C(C)C)cc3C2)cc1	-1.3	-27.0	-0.6	4.7
Cc1noc(C)c1C(=O)N1CCN(c2ncc(C(F)(F)F)cc2Cl)CC1	2.0	-12.9	0.0	-3.9
Cc1c(COC(=O)Nc2ccc(Cl)cc2Cl)sc2ccccc12	-6.2	-78.3	-0.8	2.3
N#C/C(=C\c1ccc(O)cc1)c1ccc([N+](=O)[O-])cc1	3.8	0.0	0.7	100.6*
COCCCNC(=S)NNC(=S)Nc1ccccc1	4.4	90.8*	0.0	4.3
COc1ccc(OC)c(CCCCCc2cc(OC)ccc2OC)c1	0.1	-4.2	0.0	-3.2
CC(Oc1ccccc1-c1ccccc1)c1n[nH]c(=S)n1C (stereo unspecified)	1.4	-49.0	.	93.6*
Cc1noc(-c2ccccc2)c1NC(=O)Nc1cc(C2CC2)nn1C	1.3	-5.3	-0.9	2.5
CC(=O)Oc1ccc(OC(C)=O)c2c1C(=O)c1ccccc1C2=O	84.9*	73.2	0.2	14.4
SMILES	PME-1 Maybr inh	Nox1 inh	NOTCH ag	luminol inh ctr
CC(C)(Oc1ccc(Cl)cc1)C(=O)NCc1ccc2c(c1)CCO2	-1.4	-7.4	-0.3	2.9
Cn1c(Sc2ncnc(Sc3nnc(C(F)(F)F)n3C)c2[N+](=O)[O-])nnc1C(F)(F)F	5.8	37.1	0.3	101.2*
CN(C)S(=O)(=O)Oc1ccc(-c2noc(-c3cc(C(C)(C)C)nn3Cc3ccccc3)n2)cc1	-2.0	10.0	0.3	-4.2
COc1ccccc1NC(=O)NCCN1CCN(Cc2ccccc2)CC1	7.5	60.4	-0.7	2.9
CC(C)(C)OC(=O)N[C@@H](Cc1ccccc1)c1n[nH]c(=S)n1CC1CCCO1 (stereo partly specified)	6.8	14.2	-0.1	97.3*
COc1ccc(C=NCc2ccc(OC)cc2)cc1	1.5	-31.8	1.0	-2.7
CC(c1ccccc1)n1c(SCC(=O)N2CCOCC2)n[nH]c1=O (stereo unspecified)	1.2	-6.6	-0.2	-1.3
Cc1c(C#N)c(=O)[nH]c2ccccc12	-2.3	-37.1	-0.1	2.2
Cn1c(CC#N)n[nH]c1=S	1.2	-29.2	-0.7	-2.4
CC(C)(C)C(=O)Oc1ccc(-c2csnn2)cc1	4.0	11.3	-0.3	-65.8
Nc1ccccc1Sc1ccc(Cl)cc1[N+](=O)[O-]	4.1	-31.6	-0.9	3.3
O=[N+]([O-])c1cc(Cl)ccc1Sc1ccccc1NS(=O)(=O)c1ccc(F)cc1	63.1*	8.0	-0.3	4.8
COc1ccc(Cl)cc1NC(=O)Nc1ccc(N(C)C)cc1	5.8	98.9*	1.1	1.4
CC1CN(c2ccc(NC(=S)NN)cc2)CC(C)O1 (stereo unspecified)	1.7	101.7*	0.0	0.6
CCOC(=O)N1CCC(NC(=O)c2cc(C)on2)CC1	1.2	-39.5	-0.7	-1.2
N/C(=N\O)c1ccc([N+](=O)[O-])o1	4.9	-7.7	-0.3	0.1
Cc1nn(C)c(C)c1Nc1n[nH]c(N)n1	-5.0	76.6*	-0.4	21.9
NS(=O)(=O)c1cccc(NC(=O)Nc2ccccc2F)c1	-4.0	-6.2	0.5	-0.8
O=C(COc1ccc(C2=NCCS2)cc1)Nc1ccc(Cl)cc1	-6.3	-51.0	-0.2	0.2
Cn1nc(-c2ccccc2)cc1NC(=O)Nc1cccs1	31.7*	-38.1	-0.1	26.2
Clc1ccc(SCc2ncon2)cc1	8.9	-10.5	1.2	-7.1
FC(F)(F)c1ccc(/C=N/N2CCOCC2)c(Cl)c1	-1.2	-68.4	-0.3	2.1
O=C(O)C1CCCC1C(=O)O (stereo unspecified)	1.3	-31.2	-0.1	0.9
NNC(=O)C(=O)Nc1ccc(Cl)cc1Cl	0.2	-34.9	-0.2	4.3
COc1ccc(OC)c(NC(=O)Nc2ccc(Cl)cc2Cl)c1	-25.6	-41.9	-0.5	2.6
SMILES	PME-1 Maybr inh	Nox1 inh	NOTCH ag	luminol inh ctr
ON/C=N/c1nnc(C(F)(F)F)s1	1.8	80.3*	-0.1	-4.0
O=C(COc1ccc(C2SCCS2)cc1)Nc1cc(Cl)cc(Cl)c1	123.6*	2.2	-0.3	3.0
Cc1ccc(SC#N)c(N)n1	3.3	100.5*	-0.3	-9.3
Cc1nn(C(=O)c2ccccc2)c(C)c1Oc1ccc(Cl)cc1	0.8	-41.3	3.9*	-0.6
CC(=O)c1csc(Nc2ccc(Cl)cc2)n1	5.3	-27.0	2.2*	2.8
O=C(Nc1ccc(Cl)cc1)Oc1ccc(-c2csnn2)cc1	-5.3	5.3	0.0	101.7*
N#Cc1c(-c2ccncc2)[nH]c(=S)[nH]c1=O	0.9	-9.4	-0.9	8.1
Cc1oc(-c2ccccc2)cc1C(=O)N1CCN(c2ncc(C(F)(F)F)cc2Cl)CC1	-2.3	22.5	2.3*	-5.9
O=[N+]([O-])c1cc(C(F)(F)F)ccc1N=Nc1c(O)[nH]c2ccc(F)cc12	0.1	17.4	.	-1.2
COc1ccc(Nc2nc(NC(=O)Nc3ccc(Cl)cc3)n[nH]2)cc1	-0.2	96.4*	-0.3	21.1
COC(=O)c1ccc(S(=O)(=O)Nc2ccc(N3CCOCC3)cc2)n1C	1.2	90.6*	0.1	39.6
Nc1nc(-c2cccc([N+](=O)[O-])c2)cs1	7.4	14.7	-0.2	4.0
C/C=C/C=N/NC(=O)N/N=C/C=C/C	3.4	5.3	3.0*	-3.3
Cc1cc(C(=O)NNC(=O)CSCc2cccc3ccccc23)no1	4.1	-7.9	2.8*	-5.7
Cc1cc(C)cc(NC(=O)Nc2ccc(N3CCCCC3)cc2)c1	10.5	85.2*	0.2	-8.6
Cc1cc(C(=O)NNC(=O)Nc2ccc(Cl)cc2)no1	2.1	-40.1	-0.3	68.5
CC[n+]1c(C)csc1Nc1ccc(N2CC(C)OC(C)C2)cc1 (stereo unspecified)	3.2	104.6*	0.2	11.9

Screening data deposited in PubChem BioAssay by The Scripps Research Institute Molecular Screening Center.
